# Assay outcomes as filed in PubChem BioAssay.
# MsrA inh – inhibits bovine methionine sulfoxide reductase A; purified bovine MsrA, absorbance read-out; inhibition, % at 15.5 µM; 360,000 compounds, 0.75% hits; AID 651718;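 also: 0% = vehicle wells with enzyme and 100% = reference inhibitor wells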
# HGIII-sPLA2 inh – Blocks human group III sPLA2 activity; QFRET BODIPY PC-A2 liposome hydrolysis, fluorescence; inhibition, % at 12.2 µM; 370,000 compounds, 0.56% hits;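 active = inhibition above mean plus 3 SD of compounds lying within the high and low control bounds, cut at about 19% in these data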;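 also: 0% = median of test compound wells and 100% = no enzyme DMSO wells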
# Target sequence (Q9NZ20 whole entry, looked up): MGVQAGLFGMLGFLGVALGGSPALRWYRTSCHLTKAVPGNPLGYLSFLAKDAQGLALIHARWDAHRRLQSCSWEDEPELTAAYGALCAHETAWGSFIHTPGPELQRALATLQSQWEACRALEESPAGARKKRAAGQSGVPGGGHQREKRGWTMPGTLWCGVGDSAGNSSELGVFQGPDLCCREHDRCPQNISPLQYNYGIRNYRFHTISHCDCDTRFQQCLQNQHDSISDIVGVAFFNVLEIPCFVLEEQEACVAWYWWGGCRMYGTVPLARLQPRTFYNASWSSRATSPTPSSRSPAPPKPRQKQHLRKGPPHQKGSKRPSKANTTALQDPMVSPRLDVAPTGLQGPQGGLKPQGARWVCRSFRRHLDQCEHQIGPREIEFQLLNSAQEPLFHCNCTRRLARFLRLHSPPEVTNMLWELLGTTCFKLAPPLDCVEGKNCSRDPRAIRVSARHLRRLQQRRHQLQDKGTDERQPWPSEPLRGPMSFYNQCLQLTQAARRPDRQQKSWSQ
# bovine MsrA act – activators of bovine methionine sulfoxide reductase A. purified bovine MsrA, absorbance read-out. activation, % at 10.6 µM. 360,000 compounds, 0.3% hits; in the data active = activation above about 7.5%;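 also: 0% = vehicle and 100% = reference activator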
# rCAG RNA binder – binds r(CAG) RNA repeats; 370,000 compounds, 1.3% hits; AID 651821; r(CAG) RNA repeat, TO-PRO-1 dye displacement fluorescence; inhibition, % at 3 µM;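 active = inhibition above the plate cutoff, the mean of all test compounds on that plate plus 3 SD, cut at about 35% in these data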;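 also: 0% = DMSO alone and 100% = 100 µM mitoxantrone as full dye displacement; higher means more dye released from RNA so lower well fluorescence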
# MsrA inh confirm – confirmation of bovine MsrA inhibitors. 2,300 compounds, 41% hits. purified bovine MsrA, absorbance read-out. shares compounds with MsrA inh. inhibition, % at 15.5 µM;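 also: coupled to thioredoxin reductase with NADPH and selenocystamine and DMSO as substrate; 0% = vehicle only and 100% = full effect of reference inhibitor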
# rCAG binder conf – r(CAG) RNA repeat binding, confirmation; shares compounds with rCAG RNA binder; TO-PRO-1 dye displacement fluorescence; inhibition, % at 3 µM; 4,300 compounds, 70% hits;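 active = inhibition above a per-plate cutoff, the mean inhibition of sample wells plus 3 SD, cut at about 35% in these data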;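 also: loss of TO-PRO-1 fluorescence as compound displaces dye from 1x1 AA loop RNA; 0% = DMSO only wells and 100% = 100 µM mitoxantrone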
# DNA CAG counter – DNA CAG dye complex inhibition counter-screen; 4,300 compounds, 94% hits; shares compounds with rCAG RNA binder; d(CAG) DNA oligo TO-PRO-1 dye displacement, fluorescence; inhibition, % at 3 µM;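 active = inhibition above its plate's cutoff, the mean test-well inhibition plus 3 SD, cut at about 4.8% in these data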;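 also: 0% = DNA dye mix with DMSO and 100% = 100 µM mitoxantrone; hits displace the dye from DNA and so lower well fluorescence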
# dCAG dye DR – DNA CAG dye complex inhibition, dose response counter-screen; DNA CAG/GTC duplex TO-PRO-1 dye displacement fluorescence; IC50, µM; 250 compounds, 20% hits; AID 686960; shares compounds with rCAG RNA binder; in the data active = IC50 below about 10 µM
# hGIII sPLA2 conf – human GIII-sPLA2 inhibition, confirmation; shares compounds with HGIII-sPLA2 inh; recombinant hGIII-sPLA2, BODIPY PC-A2 QFRET fluorescence; inhibition, % at 12.2 µM; 2,000 compounds, 34% hits; AID 743280;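 active = mean inhibition across triplicates above the hit cutoff set in the earlier primary screen, cut at about 19% in these data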;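 also: 0% = enzyme with DMSO and 100% = DMSO wells lacking enzyme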
# BODIPY interf – optically interferes with 535nm fluorescence in sPLA2 counter-screen; shares compounds with HGIII-sPLA2 inh; BODIPY FL product fluorescence interference, QFRET; inhibition, % at 12.2 µM; 2,000 compounds, 8.5% hits;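 active = average inhibition above the solvent-only control mean plus 3 SD, cut at about 6% in these data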;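 also: 0% = DMSO with substrate plus product and 100% = DMSO with substrate alone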
# BODIPY interf DR – counter-screen for HGIII-sPLA2 inhibitors: 535nm fluorescence interference, dose response. shares compounds with HGIII-sPLA2 inh. BODIPY FL product fluorescence interference, cell-free. IC50, µM. 240 tested, under 10 active. AID 743455;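 active = IC50 at or below 10 µM; inactive = IC50 above 10 µM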
# Numbers without * were called inactive; · = no result given. This is a sample that favours compounds with a hit; in the whole collection about 2.8% have one here. Rule as the data show it, unless noted: active = inhibition above about 4.5%; inactive = the rest.
SMILES,MsrA inh,HGIII-sPLA2 inh,bovine MsrA act,rCAG RNA binder,rCAG binder conf,DNA CAG counter,others
COc1cccc(-c2nc(NCc3ccccc3)c3ccccc3n2)c1O,0,-5,-2,38*,31,15*,
O=C(O)CSc1cc(NS(=O)(=O)c2ccc(Br)cc2)c2ccccc2c1O,4.9*,-6,9.3*,39*,57*,23*,MsrA inh confirm=-1
COc1ccc(/C=C/C(=O)NC(=S)NNC(=O)c2ccco2)cc1,5.5*,25*,1,8,·,·,MsrA inh confirm=4.9*;hGIII sPLA2 conf=53*;BODIPY interf=-8;BODIPY interf DR=>122
O=C(N/N=C/c1ccc(N2CCOCC2)cc1)c1ccccc1NS(=O)(=O)c1cccs1,8.0*,-6,-7,66*,50*,17*,MsrA inh confirm=7.0*
O=C1CC(=O)Nc2cc(S(=O)(=O)N3CCOc4ccccc43)ccc2N1,0,-9,-2,2,·,·,
Cc1ccc(NC(=S)C2=C(O)c3ccccc3N(C)S2(=O)=O)cc1,4.8*,-20,-13,59*,35*,8.7*,MsrA inh confirm=4
COc1ccc(S(=O)(=O)N2CCCC(C(=O)NCc3cccnc3)C2)cc1 (configuration not stated),-1,1,-5,1,·,·,
Cc1ccc(/C=N\NC(=O)Cc2cccn2C)o1,2,2,-3,5,·,·,
CNC(=O)c1cc2cc(OC)ccc2oc1=O,·,·,-4,·,·,·,
Cc1cccc(C(=O)N[C@H](C(=O)Nc2ccc(S(=O)(=O)NC3=NCCCCC3)cc2)C(C)C)c1,1,-16,-3,2,·,·,
CCOC(=O)CC(=O)CSc1nc2c(sc(=S)n2-c2ccccc2)c(=O)[nH]1,6.0*,-22,-5,41*,21,5.8*,MsrA inh confirm=2
COc1cc(/C=C2/CC(C)OC2=O)c([N+](=O)[O-])cc1OC (configuration not stated),2,4,-7,-4,·,·,
O=C(NC(=S)NNC(=O)c1cc2ccccc2cc1O)c1ccco1,6.5*,21*,-8,67*,53*,17*,MsrA inh confirm=4;hGIII sPLA2 conf=28*;BODIPY interf=2;BODIPY interf DR=>122
CCOC1=CC2=C(C(=O)C(Cl)=CC2=O)[C@@H]2CN(S(=O)(=O)c3ccc(C)cc3)[C@@H](c3ccccc3)[C@H]12,0,31*,-16,73*,57*,21*,hGIII sPLA2 conf=69*;BODIPY interf=11*
Cc1scc(-c2n[nH]c(=S)n2Cc2ccccc2)c1C,-1,18,-3,3,·,·,
CCOC(=O)c1cc2c(=Cc3ccc(N(C)C)cc3)c3ccccc3n2[n+]1C,5.0*,28*,-5,17,·,·,MsrA inh confirm=0;hGIII sPLA2 conf=35*;BODIPY interf=-13;BODIPY interf DR=>122
Cc1ccc(C(=O)NCC(=O)NCC(=O)OCC(=O)c2ccc(F)cc2)cc1,52*,27*,-4,-3,·,·,MsrA inh confirm=0;hGIII sPLA2 conf=3;BODIPY interf=-11
O=C(CSc1nc2ccccc2c(=O)n1-c1ccc(Cl)cc1)NNC(=S)Nc1ccccc1,·,33*,·,49*,38*,17*,hGIII sPLA2 conf=27*;BODIPY interf=4
COc1ccccc1/C=C/C=N/n1c(-c2cc(-c3ccccc3)n[nH]2)n[nH]c1=S,2,21*,0,44*,63*,25*,hGIII sPLA2 conf=-26;BODIPY interf=9.5*
Cn1c(=O)c(=O)n(C)c2cc(N3CCCCC3)c(NS(=O)(=O)c3ccc([N+](=O)[O-])cc3)cc21,4.8*,21*,-2,11,·,·,MsrA inh confirm=2;hGIII sPLA2 conf=12;BODIPY interf=-3
O=c1cnnc(Nc2cccc(C(F)(F)F)c2)[nH]1,2,-1,-4,-2,·,·,
O=C(OCc1cn(Cc2ccc(F)c(F)c2)nn1)N1CCCC1,·,2,·,0,·,·,
